Laboratory results taken from ChEMBL document CHEMBL1157539, “Thousands of chemical starting points for antimalarial lead identification” (Nature, 2010).

Assays:
Format in all cases: functional
Plasmodium falciparum [1] = experiment: GSK_TCMDC: Inhibition of Plasmodium falciparum 3D7 in whole red blood cells, using parasite LDH activity as an index of growth. Test compounds present at 2uM
Plasmodium falciparum [2] = experiment: GSK_TCMDC: Inhibition of Plasmodium falciparum Dd2 in whole red blood cells, using parasite LDH activity as an index of growth. Test compounds present at 2uM
HepG2 = experiment: GSK_TCMDC: Percent inhibition of human HepG2 cell line. Test compounds present at 10uM.

Row | SMILES | Inhibition (Plasmodium falciparum [1]) [%] | Inhibition (Plasmodium falciparum [2]) [%] | Inhibition (HepG2) [%]
1 | CC(C)c1ccc(O)cc1Nc1ccnc2ccc(C(F)(F)F)cc12 | 97 | 90 | 6
2 | Cc1ccc(CNC(=O)c2ccc(CN3CCCN(Cc4ccsc4)CC3)cc2)cc1.O=C(O)C(F)(F)F | 93 | 0 | 16
3 | COc1ccc(CCn2c(=N)c(C(=O)NCc3cccnc3)cc3c(=O)n4ccccc4nc32)cc1 | 98 | 5 | 16
4 | Fc1ccc(-c2cncc(Nc3ccncc3)n2)cc1 | 88 | 11 | 8
5 | Cl.NC1=NC2(CCCCC2)N(Cc2ccc(Cl)c(Cl)c2)C(N)=N1 | 86 | 76 | 22
6 | Cc1n[nH]c2cc(Nc3ccnc(Nc4cccc(CN5CCOCC5)c4)n3)ccc12 | 83 | 0 | 33
7 | COc1ccc(NS(=O)(=O)c2ccc(C(=O)Nc3ccc(C(F)(F)F)cc3)cc2)cc1N1CCN(CC2CC2)CC1.O=C(O)C(F)(F)F | 92 | 0 | 15
8 | O=C(Nc1ccc(-c2nc3ccccc3[nH]2)cc1)C1CCCN(CC2CC2)C1 (stereo not drawn) | 89 | 8 | 6
9 | CC[C@H](C)CNC(=O)c1ccnc(-c2cccc(CN3CCC(N4CCCC4)CC3)c2)c1.O=C(O)C(F)(F)F | 97 | 12 | 0
10 | COc1ccccc1C1CCN(CCN2CCC(NC(=O)c3ccc(-c4ccc(C#N)cc4)cc3)CC2)CC1 | 99 | 42 | 31
11 | O=C(CN1CCN(C(C(=O)Nc2cc(C(F)(F)F)ccc2Cl)c2ccccc2)CC1)NC1CC1 (stereo not drawn) | 95 | 93 | 0
